Screening data: PubChem, National Center for Advancing Translational Sciences (NCATS)
This is a sample that favours compounds with a hit; in the whole collection about 18% have one here.
CtBP-E1A blk – CtBP/E1A binding inhibition; AlphaScreen GST-E1A/His-CtBP binding, 1536-well; stronger effect = lower value; activity change, % (test concentration not listed); 0.49% of 340,000 active; in the data active = activity change below about -65%; inconclusive = mostly about -30% to -63%
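AlphaScreen with 125 nM GST-E1A and 125 nM His-CtBP (5X stocks) in Tris pH 8.0, 300 mM NaCl, BSA, Tween 20, TCEP. Compounds preincubated 2 h at 37 deg C, then glutathione donor/nickel acceptor beads added for 1 h at 37 deg C in dark.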
Six1-Eya2 blk – inhibitors of human Six1/Eya2 interaction. AlphaScreen GST-Six1/His-Eya2 binding, biochemical; stronger effect = lower value. activity change, % (no concentration beside the values). 0.56% of 360,000 active. AID 651725; in the data active = activity change below about -65%; inconclusive = mostly about -30% to -63%
Target sequence (O00167 whole entry, looked up): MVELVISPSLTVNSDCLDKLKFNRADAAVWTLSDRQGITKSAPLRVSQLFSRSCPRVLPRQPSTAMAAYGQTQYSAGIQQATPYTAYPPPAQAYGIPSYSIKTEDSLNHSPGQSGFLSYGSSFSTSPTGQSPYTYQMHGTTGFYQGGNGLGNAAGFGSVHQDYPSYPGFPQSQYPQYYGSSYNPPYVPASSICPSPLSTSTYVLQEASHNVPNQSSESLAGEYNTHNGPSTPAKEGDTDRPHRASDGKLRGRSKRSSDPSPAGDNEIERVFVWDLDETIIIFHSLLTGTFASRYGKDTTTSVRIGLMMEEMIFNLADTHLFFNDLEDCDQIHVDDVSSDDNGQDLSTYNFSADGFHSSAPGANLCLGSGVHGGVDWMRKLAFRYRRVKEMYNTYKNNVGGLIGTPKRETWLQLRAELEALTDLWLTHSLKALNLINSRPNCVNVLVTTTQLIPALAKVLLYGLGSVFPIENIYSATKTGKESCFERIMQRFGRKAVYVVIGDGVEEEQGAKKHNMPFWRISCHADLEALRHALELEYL
Target sequence (Q15475 whole entry, looked up): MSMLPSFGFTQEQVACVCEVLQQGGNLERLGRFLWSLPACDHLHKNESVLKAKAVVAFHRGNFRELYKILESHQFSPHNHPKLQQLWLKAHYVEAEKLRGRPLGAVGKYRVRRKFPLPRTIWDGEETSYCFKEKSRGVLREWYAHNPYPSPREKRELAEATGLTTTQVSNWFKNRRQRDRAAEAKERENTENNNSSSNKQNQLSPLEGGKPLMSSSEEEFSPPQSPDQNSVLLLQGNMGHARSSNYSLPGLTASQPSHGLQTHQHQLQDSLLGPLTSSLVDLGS
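Compounds are tested against tagged Six1 and Eya2 proteins bridged by glutathione donor and nickel acceptor beads; after a one-hour incubation at 37 °C without light, AlphaScreen emission is recorded.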
TDP1 cell CPT – growth inhibition of DT40 Tdp1-/-;hTDP1 cells with camptothecin (screen for TDP1 inhibitors) | chicken DT40 Tdp1-/-;hTDP1 cells + 20 nM CPT, ATP luminescence, 48 h | Potency, µM (titrated, usually from 46.2 µM), for inactives: at the highest dose activity change, negative = growth inhibition, usual class: inhibitors | 12% of 420,000 active | AID 686979; also: potency is read from the fitted curve at half-maximal effect; nearly all actives have a fitted effect of over 55% in size
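Chicken DT40 Tdp1-/- cells complemented with human TDP1, 400 cells/well, exposed to compounds plus 20 nM camptothecin for at least 48 h at 37 C; viability read as ATP content by CellTiter-Glo luminescence.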
IL1B secr inh – blocks inflammasome-driven IL-1 beta release. THP-1 LPS/ATP IL-1B secretion, AlphaLISA, 16 h; stronger effect = lower value. activity change, % at 57.5 µM. 4.7% of 360,000 active. AID 743279; in the data active = activity change below about -50%; inconclusive = mostly about -30% to -49%
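THP-1 cells pretreated 1 hr with compounds (up to 57.5 uM final), then stimulated with LPS (250 ng/mL final) plus ATP (1.25 mM final); secreted IL-1B measured by AlphaLISA after 16 hr, decreased signal indicating inhibition.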
TDP1 cell noCPT – qHTS for Inhibitors of human tyrosyl-DNA phosphodiesterase 1 (TDP1): qHTS in cells in absence of CPT; DT40 Tdp1-/- hTDP1 cells, no CPT, ATP luminescence, 48 h; Potency, µM (top dose mostly 46.2 µM), for the others: top-dose activity change, negative = growth inhibition, most hits filed as inhibitors; 15% of 420,000 active; also: potency is read from the fitted curve at half-maximal effect; nearly all actives have a fitted effect of over 55% in size
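Camptothecin absent (DMSO only). Human TDP1-complemented DT40 knockout cells, 400 cells/well, 37 °C for minimum 48 hr; ATP measured via CellTiter-Glo, 30 min dark incubation, luminescence.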
TDP1 inh – blocks human tyrosyl-DNA phosphodiesterase 1 | Q9NUW8 | recombinant TDP1, AlphaScreen DNA substrate cleavage | 0.28% of 350,000 active | AID 485290 | Potency, µM (series often up to 130 µM), without a hit: top-dose activity change, negative = inhibition, most hits filed as inhibitors; also: potency is read from the fitted curve at half-maximal effect; nearly all actives have a fitted effect of over 40% in size
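Here, a 5' biotin and 3' phosphotyrosine-FITC DNA oligonucleotide reports Tdp1 activity: intact substrate bridges AlphaScreen beads, while cleavage leaves a 3' phosphate and drops signal. All incubations at room temperature.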
* hit, by the source's call; ? = inconclusive; . = not tested or not shown; ! = a repeat was not active; [ ] = another dose, or the depositor's remark. Unless noted, calls follow the shape of the dose curve; as a rule, active = well fitted curve in the direction sought with a large enough effect; inconclusive = small, poorly fitted or top-dose-only effect, or another doubt; inactive = no such curve, though single readings can be large; an effect the other way counts as inactive or inconclusive. % is scaled to controls: 0 for no effect and ±100 for the full control effect.

SMILES | CtBP-E1A blk | Six1-Eya2 blk | TDP1 cell CPT | IL1B secr inh | TDP1 cell noCPT | TDP1 inh
Cc1ccc(-n2nc(CO)c(C(=O)NCCCc3ccccc3)n2)cc1 | . | . | ? | . | 23µM* | 7%
COc1ccc(CN2C=C3C(=O)C(C)(OC(=O)C4CCCC4)C(=O)C=C3C=C2c2ccsc2)cc1 (stereo unspecified) | -20 | -23 | ? | -3 | 12µM* | 9%[21 µM]
O=C(NCCN1CCC(n2c(=O)[nH]c3ccccc32)CC1)c1c(F)cccc1F | 2 | 8 | -23% | -64* | -33% | .
Cc1cc(Cl)ccc1OCC(=O)N(Cc1ccco1)Cc1ccco1 | . | . | ? | . | 23µM* | 7%
CCc1nc2c(cnn2-c2ccc(Cl)cc2)c(=O)n1-c1ccc2c(c1)OCCO2 | -1 | 2 | ? | 12 | 18µM* | 4%
O=S(=O)(NCc1ccc(F)cc1)c1cc(Br)ccc1Br | 3 | 7 | ? | -2 | ? | -9%
CC(=O)Nc1ccc(S(=O)(=O)NCC(=O)OCC(=O)N2CCc3ccccc32)cc1 | -3 | -1 | -12% | 19 | -8% | 5%
CC(Oc1ccc(Cl)cc1Cl)c1nc(-c2ccc(NC(=O)c3cccnc3)cc2)no1 (stereo unspecified) | 0 | 7 | 5.8µM* | -12 | 5.8µM* | 7%
CCC(C)NC(=S)N(CCc1ccccc1)Cc1cc2cc(OC)c(OC)cc2[nH]c1=O (stereo unspecified) | -17 | -19 | ? | ? | 18µM* | 5%
COc1ccccc1CNC(=O)C1CCN(Cc2nc(-c3ccc(OC)c(OC)c3)oc2C)CC1 | . | . | -13% | . | ? | 5%
Cc1ccc2nc(-c3ccc(NC(=O)CCS(=O)(=O)c4ccccc4)cc3)sc2c1 | -5 | -4 | ? | -23 | 26µM* | -2%
O=C(CN1C(=O)C2(SCC(=O)N2c2ccccc2)c2ccccc21)NCCc1ccccc1 (stereo unspecified) | . | . | . | . | . | 0%
CC1(C)C[C@@H]2C[C@@](C)(CN2C(=O)c2cc(COc3cccc(C(F)(F)F)c3)on2)C1 | 15 | 21 | ? | -61* | 18µM* | 1%
CC[C@]12c3[nH]c4cc(-c5ccco5)ccc4c3CCN1C(=O)[C@@H](CC(=O)NC(C)(C)C)C[C@@H]2C(=O)N1CCN(C(=O)c2ccco2)CC1 | -2 | -1 | 23µM* | 1 | 15µM* | -4%[56.1 µM]
COc1ccccc1N1CCN(C(=O)c2ccc3c(=O)n(Cc4ccc5c(c4)OCO5)c(=O)[nH]c3c2)CC1 | -23 | -2 | 16µM* | ? | 18µM* | 7%
C=CCc1c(C)nc2c(C(=O)O)cnn2c1C | 6 | -2 | -20% | -3 | -8% | -6%
CCN(CC)C(=O)CSC1=C(C#N)C(c2ccco2)C(C(=O)OCCOC)=C(C)N1 (stereo unspecified) | -1 | -2 | 21µM*! | 0 | ? | -1%
CN(C(=O)Cn1cc(C(F)(F)F)ccc1=O)c1c(N)n(Cc2ccccc2)c(=O)[nH]c1=O | 4 | 0 | -1% | 28 | 3% | 0%
CC(C)c1ccc(Nc2ncnc3c2nc2n3CCCC2)cc1 | . | . | ? | . | ? | 9%
COc1ccc(F)cc1-c1cc(C(=O)NCc2cc(C(F)(F)F)cc(C(F)(F)F)c2)[nH]n1 | -2 | 0 | 18µM* | -12 | ? | .
C/C(=N\NC(=S)NC(C)C)c1ccc(-n2ccnc2)cc1 | -9 | -11 | 3.3µM* | -17 | 4.1µM* | 7%
Cc1ccc(Cl)cc1NS(=O)(=O)c1ccc2c(c1)NC(=O)C(C)C(=O)N2 (stereo unspecified) | 0 | 18 | ? | 42 | ? | .
COc1ccc(CN(C(=O)CSc2nnc(-c3c[nH]c4ccccc34)o2)c2ccc(F)cc2)cc1OC | -10 | -9 | 8.2µM* | -83* | 9.2µM* | 7%
O=C(O)c1ccc(NC(=O)c2cccc(N3C(=O)C4C5CCC(C5)C4C3=O)c2)cc1 (stereo unspecified) | 15 | 5 | 4% | 14 | -2% | 0%
COc1ccc(N2CCN(C(=O)CNC(=O)Cn3cnc4sc(C)c(C)c4c3=O)CC2)cc1 | 2 | 0 | -26% | 90 | 2% | -3%
SMILES | CtBP-E1A blk | Six1-Eya2 blk | TDP1 cell CPT | IL1B secr inh | TDP1 cell noCPT | TDP1 inh
O=C(NCC1CCCO1)NC1(C(F)(F)F)Oc2ccccc2O1 (stereo unspecified) | -9 | 1 | ? | 30 | ? | 2%
COc1cc(C)ccc1OCCCCN1CC(C)OC(C)C1 (stereo unspecified) | -8 | -15 | -8% | -1 | -12% | 0%
COc1ccccc1NC(=O)CSc1nc2c(oc3ccccc32)c(=O)n1Cc1ccco1 | . | . | 15µM* | . | ? | 0%
O=C1C=C(O)C(n2cncn2)C(c2ccc(F)cc2)C1 (stereo unspecified) | 8 | -1 | 11% | 12 | -1% | -9%
COC(=O)[C@@H]1CC[C@H](C)[C@@H](c2ccc(C)cc2)N1C(=O)c1ccc(/C=N/O[C@@H](C)CN2CCCCc3nc(C)c(C)cc32)cc1 | . | . | . | . | . | 3%
Cc1ccc(C)c(Cn2c(=O)n(CCCC(=O)NCc3ccc4c(c3)OCO4)c(=O)c3sccc32)c1 | . | . | ? | . | 15µM* | 2%
Cc1cc(=O)n2[nH]c(C)c(-c3ccc(Cl)cc3)c2n1 | 12 | -18 | 23µM* | 1 | ? | 0%
C#C[C@]1(O)CC[C@H]2[C@@H]3CCc4cc(OC5CCCC5)ccc4[C@H]3CC[C@@]21C | -6 | 1 | 13µM* | 0 | 8.2µM* | 6%
CN(CC(=O)Nc1cccc(F)c1)C(=O)c1cn(-c2ccccc2)nc1-c1cccs1 | 0 | -6 | ? | -5 | 13µM* | .
O=C(Cn1cnc2c(cnn2-c2ccc(F)cc2)c1=O)N1CCCc2ccccc21 | 5 | -1 | -3% | -17 | -24% | -2%
CC(=O)Nc1cccc(-n2nnc(SCC(=O)c3ccccc3)n2)c1 | . | -10 | -13% | 0 | ? | 3%
COC(=O)c1ccccc1NS(=O)(=O)c1ccc(F)cc1 | 6 | 6 | ? | 19 | -10% | -2%
COc1cc(/C=N/NC(=O)Cc2nnc(N)s2)cc(OC)c1OC | -1 | -5 | 5% | 33 | -6% | -2%
COc1ccc2c(c1)C(=O)Cc1ccccc1O2 | -23 | 1 | -9% | -11 | 21µM* | .
Cc1ccccc1C(=O)Nc1cccc(-c2cn3ccccc3n2)c1 | -13 | -14 | ? | -80* | ? | 0%
CC(C)C[C@H]1CN([C@@H](Cc2ccc(O)cc2)CN2CCCC2CN2C(=S)NC[C@@H]2Cc2ccccc2)C(=S)N1CC1CCCCC1 (stereo partly specified) | -1 | -9 | 16µM* | -29 | 15µM* | .
